The supplement of paper PMC10849652
The full data set covers some 8,800 targets. This sample favours those with a hit. About 0.5% of all pairs of compound and target were hits.

How the values were obtained:
Assay in all cases: log2 fold change, soluble protein after heating vs DMSO (PISA); higher = thermal stabilisation; K562 lysate, 10 uM; active = over 0.2 and 3.5 SD of the protein, either way, in both replicates (recomputed)
alvocidib = compound: CN1CC[C@H](c2c(O)cc(O)c3c(=O)cc(-c4ccccc4Cl)oc23)[C@H](O)C1 [alvocidib]
How it was run: (§1)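 Quantification was by TMTpro 16plex LC-MS/MS with equalised channel sums, applied to the supernatant after 21,000xg for 90 min. Samples were crude K562 extract at 1 mg/mL protein in PBS pH 7.4 with 1 mM MgCl2, treated with 10 μM compound for 30 min, heated for 3 min across 48°C-58°C, pooled and brought to 0.5% NP-40 at 4°C. Values are log-two fold changes in thermal stability relative to solvent controls, from duplicates.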

Tubastatin A = compound: CN1CCc2c(c3ccccc3n2Cc2ccc(C(=O)NO)cc2)C1 [Tubastatin A]
How it was run: as §1

[1] = compound: CNC(=O)C1=CC=CC=C1NC2=NC(=NC=C2Cl)NC3=C(C=C(C=C3)N4CCOCC4)OC
How it was run: as §1

defactinib = compound: CNC(=O)c1ccc(Nc2ncc(C(F)(F)F)c(NCc3nccnc3N(C)S(C)(=O)=O)n2)cc1 [defactinib]
How it was run: as §1

[2] = compound: CNc1nc(-c2ccc3c(N)n[nH]c3c2)cc(N2C[C@@H](C(=O)NC3CCCCC3)CC[C@H]2C)n1
How it was run: as §1

encorafenib = compound: COC(=O)N[C@@H](C)CNc1nccc(-c2cn(C(C)C)nc2-c2cc(Cl)cc(NS(C)(=O)=O)c2F)n1 [encorafenib]
How it was run: as §1

[3] = compound: COC(=O)[C@H](CCSC)NC(=O)C1=C(C=C(C=C1)NC[C@H](CS)N)C2=CC=CC=C2
How it was run: as §1

alisertib = compound: COc1cc(Nc2ncc3c(n2)-c2ccc(Cl)cc2C(c2c(F)cccc2OC)=NC3)ccc1C(=O)O [alisertib]
How it was run: as §1

[4] = compound: COc1cc2nc(-c3cc(F)ccc3O)nc(N[C@@H]3CNC[C@H]3C(C)(C)O)c2cc1OC
How it was run: as §1

gefitinib = compound: COc1cc2ncnc(Nc3ccc(F)c(Cl)c3)c2cc1OCCCN1CCOCC1 [gefitinib]
How it was run: as §1

Measured: log2 fold change

HEATR6 (UniProt Q6AI08)
Sequence of UniProt Q6AI08 (Q6AI08 whole entry, looked up): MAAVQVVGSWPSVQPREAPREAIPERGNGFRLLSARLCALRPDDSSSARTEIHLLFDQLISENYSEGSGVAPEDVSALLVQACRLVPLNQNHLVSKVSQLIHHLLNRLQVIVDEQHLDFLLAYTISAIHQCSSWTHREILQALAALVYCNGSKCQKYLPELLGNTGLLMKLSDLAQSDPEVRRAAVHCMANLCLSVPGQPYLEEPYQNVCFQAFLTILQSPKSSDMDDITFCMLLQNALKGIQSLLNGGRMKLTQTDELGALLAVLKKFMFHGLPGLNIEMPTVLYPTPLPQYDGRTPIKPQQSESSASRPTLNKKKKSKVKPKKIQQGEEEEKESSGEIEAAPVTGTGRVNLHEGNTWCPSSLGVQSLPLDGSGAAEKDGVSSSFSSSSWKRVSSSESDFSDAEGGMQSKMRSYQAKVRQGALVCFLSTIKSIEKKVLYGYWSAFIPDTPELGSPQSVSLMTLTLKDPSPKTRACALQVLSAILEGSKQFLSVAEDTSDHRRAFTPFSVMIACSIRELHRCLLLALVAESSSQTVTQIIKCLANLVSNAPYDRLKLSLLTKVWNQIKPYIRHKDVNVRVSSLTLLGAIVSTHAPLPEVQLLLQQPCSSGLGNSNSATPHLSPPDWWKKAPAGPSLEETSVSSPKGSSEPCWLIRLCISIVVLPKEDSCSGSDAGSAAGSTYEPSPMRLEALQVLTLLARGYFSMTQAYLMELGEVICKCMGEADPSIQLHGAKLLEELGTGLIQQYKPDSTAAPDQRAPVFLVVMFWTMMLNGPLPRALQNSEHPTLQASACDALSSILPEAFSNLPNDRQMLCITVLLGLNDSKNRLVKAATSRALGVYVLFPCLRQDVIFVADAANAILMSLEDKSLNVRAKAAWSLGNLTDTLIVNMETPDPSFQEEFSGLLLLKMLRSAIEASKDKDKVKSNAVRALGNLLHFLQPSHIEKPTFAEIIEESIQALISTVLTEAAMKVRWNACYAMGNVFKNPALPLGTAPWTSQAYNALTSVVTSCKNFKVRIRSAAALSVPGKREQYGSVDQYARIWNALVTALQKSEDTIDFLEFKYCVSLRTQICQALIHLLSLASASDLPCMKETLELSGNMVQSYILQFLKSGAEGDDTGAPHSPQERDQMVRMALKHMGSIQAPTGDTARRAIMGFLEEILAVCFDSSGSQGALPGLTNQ
inactive: alvocidib 0.03 | Tubastatin A -0.1 | [1] 0.025 | defactinib 0.011 | [2] 0.008 | encorafenib 0.039 | [3] 0.101 | alisertib -0.028 | [4] -0.01 | gefitinib 0.001

GNB1 (UniProt P62873)
inactive: alvocidib -0.095 | Tubastatin A 0.029 | [1] -0.023 | defactinib -0.028 | [2] -0.011 | encorafenib 0.007 | [3] 0.003 | alisertib -0.023 | [4] -0.011 | gefitinib -0.128

INTS8 (UniProt Q75QN2)
inactive: alvocidib -0.011 | Tubastatin A -0.013 | [1] 0.083 | defactinib 0.084 | [2] 0.011 | encorafenib 0.098 | [3] -0.111 | alisertib -0.008 | [4] -0.033 | gefitinib -0.04

HSPA8 (UniProt E9PK54)
inactive: alvocidib -0.047 | Tubastatin A 0.036 | [1] -0.066 | defactinib -0.041 | [2] -0.05 | encorafenib -0.025 | [3] -0.004 | alisertib -0.016 | [4] 0.016 | gefitinib -0.051

INTS7 (UniProt Q9NVH2)
Sequence of UniProt Q9NVH2 (Q9NVH2 whole entry, looked up): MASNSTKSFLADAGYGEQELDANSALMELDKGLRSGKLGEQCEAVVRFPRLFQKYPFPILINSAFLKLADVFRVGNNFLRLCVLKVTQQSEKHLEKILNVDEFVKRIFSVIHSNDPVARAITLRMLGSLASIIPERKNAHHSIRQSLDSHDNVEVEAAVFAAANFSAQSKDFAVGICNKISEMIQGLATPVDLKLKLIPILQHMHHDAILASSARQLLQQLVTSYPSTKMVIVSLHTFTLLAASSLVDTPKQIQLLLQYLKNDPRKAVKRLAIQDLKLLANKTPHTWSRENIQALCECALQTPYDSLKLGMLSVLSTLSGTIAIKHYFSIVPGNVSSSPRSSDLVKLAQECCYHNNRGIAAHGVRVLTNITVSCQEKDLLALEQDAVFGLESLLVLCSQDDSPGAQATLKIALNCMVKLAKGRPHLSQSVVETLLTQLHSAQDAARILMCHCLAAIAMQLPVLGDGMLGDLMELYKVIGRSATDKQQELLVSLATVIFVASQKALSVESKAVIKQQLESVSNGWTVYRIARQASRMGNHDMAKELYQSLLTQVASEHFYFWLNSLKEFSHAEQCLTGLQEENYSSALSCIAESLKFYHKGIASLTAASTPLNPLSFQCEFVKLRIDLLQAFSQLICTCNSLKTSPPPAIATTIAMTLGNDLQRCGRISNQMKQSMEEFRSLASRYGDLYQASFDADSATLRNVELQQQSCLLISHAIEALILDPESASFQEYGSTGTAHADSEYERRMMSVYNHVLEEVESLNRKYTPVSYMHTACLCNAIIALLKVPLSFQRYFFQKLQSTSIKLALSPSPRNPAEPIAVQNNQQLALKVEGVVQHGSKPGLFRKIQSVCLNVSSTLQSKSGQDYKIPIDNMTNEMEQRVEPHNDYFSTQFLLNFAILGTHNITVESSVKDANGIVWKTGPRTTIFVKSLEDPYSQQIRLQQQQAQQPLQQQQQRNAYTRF
inactive: alvocidib -0.012 | Tubastatin A 0.008 | [1] -0.025 | defactinib -0.125 | [2] -0.017 | encorafenib 0.067 | [3] 0.017 | alisertib -0.022 | [4] -0.018 | gefitinib 0.028

KDM6A (UniProt O15550)
inactive: alvocidib -0.057 | Tubastatin A -0.057 | [1] 0.041 | defactinib -0.048 | [2] 0.006 | encorafenib 0.054 | [3] 0.018 | alisertib -0.025 | [4] -0.005 | gefitinib -0.011

GMPS (UniProt P49915)
inactive: alvocidib 0.04 | Tubastatin A -0.065 | [1] -0.009 | defactinib 0.014 | [2] -0.025 | encorafenib -0.022 | [3] 0.025 | alisertib 0.005 | [4] -0.003 | gefitinib -0.026

GNL3 (UniProt Q9BVP2)
active: [3] 0.252
inactive: alvocidib 0.023 | Tubastatin A 0.008 | [1] 0.055 | defactinib -0.002 | [2] 0.038 | encorafenib 0.014 | alisertib -0.006 | [4] 0.033 | gefitinib -0.029

ICAM2 (UniProt P13598)
Sequence of UniProt P13598 (P13598 whole entry, looked up): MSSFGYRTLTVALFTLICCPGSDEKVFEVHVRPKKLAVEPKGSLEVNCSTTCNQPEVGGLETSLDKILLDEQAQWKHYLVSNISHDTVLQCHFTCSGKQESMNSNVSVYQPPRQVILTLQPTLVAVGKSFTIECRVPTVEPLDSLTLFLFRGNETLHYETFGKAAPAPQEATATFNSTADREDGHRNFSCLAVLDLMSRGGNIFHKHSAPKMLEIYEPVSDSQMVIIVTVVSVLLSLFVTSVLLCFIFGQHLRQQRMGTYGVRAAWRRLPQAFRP
inactive: alvocidib 0.078 | Tubastatin A 0.017 | [1] 0.032 | defactinib 0.039 | [2] -0.019 | encorafenib -0.026 | [3] -0.065 | alisertib -0.016 | [4] 0.009 | gefitinib -0.02

HAUS5 (UniProt O94927)
inactive: alvocidib 0.062 | Tubastatin A -0.146 | [1] 0.007 | defactinib 0.026 | [2] 0.015 | encorafenib -0.006 | [3] 0.092 | alisertib -0.01 | [4] 0.006 | gefitinib -0.007

GLUD2 (UniProt P49448)
inactive: alvocidib -0.029 | Tubastatin A 0.12 | [1] 0.053 | defactinib 0.061 | [2] 0.02 | encorafenib 0.066 | [3] 0.115 | alisertib -0.06 | [4] -0.021 | gefitinib 0.036

KDM1A (UniProt O60341)
inactive: alvocidib -0.034 | Tubastatin A -0.067 | [1] -0.023 | defactinib -0.003 | [2] 0.013 | encorafenib 0.003 | [3] 0.095 | alisertib 0.012 | [4] 0.001 | gefitinib 0.006

GTF3C3 (UniProt Q9Y5Q9)
Sequence of UniProt Q9Y5Q9 (Q9Y5Q9 whole entry, looked up): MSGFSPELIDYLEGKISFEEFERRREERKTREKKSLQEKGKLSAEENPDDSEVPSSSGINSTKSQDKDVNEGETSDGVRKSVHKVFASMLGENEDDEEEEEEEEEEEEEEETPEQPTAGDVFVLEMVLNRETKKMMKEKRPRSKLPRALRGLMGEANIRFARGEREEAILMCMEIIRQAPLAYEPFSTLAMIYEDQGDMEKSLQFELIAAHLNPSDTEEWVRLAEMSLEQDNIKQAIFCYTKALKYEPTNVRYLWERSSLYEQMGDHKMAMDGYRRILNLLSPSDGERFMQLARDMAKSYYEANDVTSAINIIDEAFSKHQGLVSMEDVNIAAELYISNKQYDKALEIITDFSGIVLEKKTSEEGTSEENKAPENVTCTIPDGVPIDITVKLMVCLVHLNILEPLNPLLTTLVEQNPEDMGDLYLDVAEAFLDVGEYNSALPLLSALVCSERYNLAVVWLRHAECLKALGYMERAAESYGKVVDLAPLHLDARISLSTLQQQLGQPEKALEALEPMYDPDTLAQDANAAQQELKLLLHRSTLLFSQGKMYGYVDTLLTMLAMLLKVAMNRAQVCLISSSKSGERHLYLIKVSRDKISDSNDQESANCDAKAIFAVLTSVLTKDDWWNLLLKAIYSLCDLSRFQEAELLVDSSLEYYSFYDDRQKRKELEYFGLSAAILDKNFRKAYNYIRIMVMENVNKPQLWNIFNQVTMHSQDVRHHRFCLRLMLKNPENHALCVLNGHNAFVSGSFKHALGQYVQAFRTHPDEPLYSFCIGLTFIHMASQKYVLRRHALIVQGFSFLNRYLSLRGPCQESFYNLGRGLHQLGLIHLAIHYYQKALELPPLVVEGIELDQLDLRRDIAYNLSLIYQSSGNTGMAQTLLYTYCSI
inactive: alvocidib -0.018 | Tubastatin A -0.147 | [1] 0.043 | defactinib -0.007 | [2] 0.04 | encorafenib -0.001 | [3] 0.065 | alisertib -0.006 | [4] 0.02 | gefitinib -0.006

HDGFL2 isoform 2 (UniProt Q7Z4V5)
inactive: alvocidib -0.155 | Tubastatin A 0.011 | [1] 0.013 | defactinib -0.008 | [2] 0.016 | encorafenib -0.004 | [3] -0.065 | alisertib -0.029 | [4] 0 | gefitinib 0.03

KCTD20 (UniProt Q7Z5Y7)
inactive: alvocidib 0.05 | Tubastatin A -0.174 | [1] 0.01 | defactinib -0.041 | [2] -0.025 | encorafenib -0.165 | [3] -0.058 | alisertib -0.089 | [4] -0.095 | gefitinib 0.035

HNRNPAB isoform 3 (UniProt Q99729)
Sequence of UniProt Q99729 (Q99729 whole entry, looked up): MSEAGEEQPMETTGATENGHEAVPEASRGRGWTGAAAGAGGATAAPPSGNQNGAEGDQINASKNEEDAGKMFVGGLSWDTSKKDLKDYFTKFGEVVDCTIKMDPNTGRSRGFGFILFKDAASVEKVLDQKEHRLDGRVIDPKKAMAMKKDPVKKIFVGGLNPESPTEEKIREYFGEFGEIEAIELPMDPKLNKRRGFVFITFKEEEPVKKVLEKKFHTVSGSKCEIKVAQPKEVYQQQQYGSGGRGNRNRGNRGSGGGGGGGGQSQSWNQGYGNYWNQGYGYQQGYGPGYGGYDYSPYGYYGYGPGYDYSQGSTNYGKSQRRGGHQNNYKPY
inactive: alvocidib -0.018 | Tubastatin A 0.021 | [1] -0.018 | defactinib 0.017 | [2] 0.043 | encorafenib -0.012 | [3] -0.016 | alisertib -0.035 | [4] 0 | gefitinib 0.03

HMGCL (UniProt P35914)
Sequence of UniProt P35914 (P35914 whole entry, looked up): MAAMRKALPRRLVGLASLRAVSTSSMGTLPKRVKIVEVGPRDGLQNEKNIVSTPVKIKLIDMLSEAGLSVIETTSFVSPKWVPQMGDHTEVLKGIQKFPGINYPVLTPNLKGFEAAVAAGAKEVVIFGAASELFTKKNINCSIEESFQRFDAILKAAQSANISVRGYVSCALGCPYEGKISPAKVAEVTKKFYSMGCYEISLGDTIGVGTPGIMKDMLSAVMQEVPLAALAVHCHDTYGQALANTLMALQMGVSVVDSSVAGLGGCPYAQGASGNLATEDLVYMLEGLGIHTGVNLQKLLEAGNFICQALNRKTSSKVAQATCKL
inactive: alvocidib 0.013 | Tubastatin A -0.012 | [1] -0.015 | defactinib 0.059 | [2] 0.055 | encorafenib 0.032 | [3] -0.102 | alisertib -0.031 | [4] -0.016 | gefitinib -0.021

IMPDH2 (UniProt P12268)
active: Tubastatin A -0.226 | [3] -0.501
inactive: alvocidib 0.026 | [1] 0.013 | defactinib 0.03 | [2] 0.017 | encorafenib 0.021 | alisertib 0.029 | [4] -0.015 | gefitinib -0.023

GIT1 (UniProt Q9Y2X7)
Sequence of UniProt Q9Y2X7 (Q9Y2X7 whole entry, looked up): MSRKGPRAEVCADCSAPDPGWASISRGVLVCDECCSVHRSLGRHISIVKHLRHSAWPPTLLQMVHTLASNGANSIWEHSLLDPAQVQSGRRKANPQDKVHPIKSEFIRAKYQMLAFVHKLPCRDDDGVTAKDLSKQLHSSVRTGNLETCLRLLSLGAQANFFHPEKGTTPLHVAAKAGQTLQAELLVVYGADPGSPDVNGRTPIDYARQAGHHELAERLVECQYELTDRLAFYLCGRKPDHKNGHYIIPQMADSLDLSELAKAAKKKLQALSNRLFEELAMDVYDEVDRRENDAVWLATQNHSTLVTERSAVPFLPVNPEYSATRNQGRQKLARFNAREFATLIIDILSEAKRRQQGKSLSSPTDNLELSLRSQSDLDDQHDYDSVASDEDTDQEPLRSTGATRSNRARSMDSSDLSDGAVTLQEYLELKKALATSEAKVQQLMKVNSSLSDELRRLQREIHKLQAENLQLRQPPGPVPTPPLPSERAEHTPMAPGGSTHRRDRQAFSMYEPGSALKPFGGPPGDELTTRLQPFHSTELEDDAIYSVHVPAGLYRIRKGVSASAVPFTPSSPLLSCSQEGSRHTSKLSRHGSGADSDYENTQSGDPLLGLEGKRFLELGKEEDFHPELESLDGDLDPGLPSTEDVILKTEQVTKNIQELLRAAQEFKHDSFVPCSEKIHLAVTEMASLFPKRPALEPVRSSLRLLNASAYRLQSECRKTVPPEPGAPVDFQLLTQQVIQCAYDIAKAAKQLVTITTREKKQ
inactive: alvocidib 0.015 | Tubastatin A -0.04 | [1] 0.022 | defactinib 0.023 | [2] -0.084 | encorafenib 0.002 | [3] 0.026 | alisertib 0.05 | [4] -0.011 | gefitinib -0.031

IMPACT (UniProt Q9P2X3)
Sequence of UniProt Q9P2X3 (Q9P2X3 whole entry, looked up): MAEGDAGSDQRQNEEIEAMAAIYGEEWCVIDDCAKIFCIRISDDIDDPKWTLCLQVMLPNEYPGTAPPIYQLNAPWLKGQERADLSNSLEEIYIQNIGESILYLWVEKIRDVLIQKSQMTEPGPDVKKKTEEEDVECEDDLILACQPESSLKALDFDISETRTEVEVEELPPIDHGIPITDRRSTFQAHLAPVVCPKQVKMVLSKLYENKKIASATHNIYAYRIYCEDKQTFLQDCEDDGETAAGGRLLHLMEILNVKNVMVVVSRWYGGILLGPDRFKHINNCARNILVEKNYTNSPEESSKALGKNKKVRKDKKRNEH
inactive: alvocidib 0.002 | Tubastatin A -0.04 | [1] -0.006 | defactinib 0.013 | [2] -0.05 | encorafenib 0.063 | [3] -0.083 | alisertib -0.024 | [4] -0.044 | gefitinib 0.167

IRAK1 (UniProt P51617)
inactive: alvocidib -0.104 | Tubastatin A -0.038 | [1] 0.314 | defactinib 0.086 | [2] 0.121 | [3] 0.062 | alisertib -0.01 | [4] 0.096 | gefitinib 0.022
active: encorafenib 0.812

GTF2A1 (UniProt P52655)
inactive: alvocidib 0.165 | Tubastatin A 0.006 | [1] -0.047 | defactinib 0.033 | [2] 0.048 | encorafenib -0.005 | [3] -0.026 | alisertib -0.029 | [4] -0.024 | gefitinib 0.008
